Measured values reported in PubChem BioAssay AID1159580 (chemical genetic matrix, 2015).
The whole screen tested about 5,500 compounds, of which about 2,000 (36%) were called active. Another 18% or so got no clear call; they are omitted. No stated cut-off is given here; in the data, active means normalized growth mostly below about 0.91 (no sharp cut-off); inconclusive means no clear call, values can overlap the other calls; inactive means mostly above about 0.92. This is one part of the list.

Assay: chemical genetic growth profiling, strain panel (AID 1159580);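 further: tested at 20 µM; growth read once vehicle control cultures reached saturation at 30 °C; 1 = growth at the plate median or of vehicle wells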
Conditions: S. cerevisiae deletion strains, growth OD

Measured: normalized growth

CCNC(=S)N/N=C\c1cc(Cl)cc(Cl)c1O
active: locus YER123W, strain YCK3, stronger effect = lower value 0.577 | locus YGR092W, strain DBF2, stronger effect = lower value 0.313 | locus YHR030C, strain SLT2, stronger effect = lower value 0.446 | locus YHR079C, strain IRE1, stronger effect = lower value 0.341 | locus YKL203C, strain TOR2, stronger effect = lower value 0.686 | locus YLR113W, strain HOG1, stronger effect = lower value 0.706 | locus YOR231W, strain MKK1, stronger effect = lower value 0.471 | locus YPL031C, strain PHO85, stronger effect = lower value 0.635 | locus YPL153C, strain RAD53, stronger effect = lower value 0.621 | locus YPL204W, strain HRR25, stronger effect = lower value 0.642 | locus YPL256C, strain CLN2, stronger effect = lower value 0.495
inactive: locus YAR019C, strain CDC15, stronger effect = lower value 0.926 | locus YBL105C, strain PKC1, stronger effect = lower value 0.938 | locus YBR135W, strain CKS1, stronger effect = lower value 0.92 | locus YBR136W, strain MEC1, stronger effect = lower value 0.931 | locus YBR160W, strain CDC28, stronger effect = lower value 0.922 | locus YDL017W, strain CDC7, stronger effect = lower value 0.925 | locus YDL028C, strain MPS1, stronger effect = lower value 0.927 | locus YDL101C, strain DUN1, stronger effect = lower value 0.923 | locus YDL108W, strain KIN28, stronger effect = lower value 0.928 | locus YDL132W, strain cdc53, stronger effect = lower value 0.948 | locus YDL214C, strain PRR2, stronger effect = lower value 0.83 | locus YDR052C, strain DBF4, stronger effect = lower value 0.929 | locus YDR054C, strain cdc34, stronger effect = lower value 0.938 | locus YDR226W, strain ADK1, stronger effect = lower value 0.941 | locus YDR477W, strain SNF1, stronger effect = lower value 0.733 | locus YER133W, strain GLC7, stronger effect = lower value 0.752 | locus YFL009W, strain cdc4, stronger effect = lower value 0.911 | locus YFL029C, strain CAK1, stronger effect = lower value 0.919 | locus YFR003C, strain YPI1, stronger effect = lower value 0.937 | locus YFR019W, strain FAB1, stronger effect = lower value 0.873 | locus YFR028C, strain CDC14, stronger effect = lower value 0.947 | locus YGR040W, strain KSS1, stronger effect = lower value 0.775 | locus YGR052W, strain FMP48, stronger effect = lower value 0.709 | locus YHR082C, strain KSP1, stronger effect = lower value 0.699 | locus YHR205W, strain SCH9, stronger effect = lower value 0.778 | locus YIL147C, strain SLN1, stronger effect = lower value 0.923 | locus YJL095W, strain BCK1, stronger effect = lower value 0.568 | locus YJL128C, strain PBS2, stronger effect = lower value 0.925 | locus YJL157C, strain FAR1, stronger effect = lower value 0.774 | locus YJR016C, strain ILV3, stronger effect = lower value 0.93 | locus YJR066W, strain TOR1 (second series), stronger effect = lower value 0.654 | locus YJR066W, strain TOR1, stronger effect = lower value 0.509 | locus YKL048C, strain ELM1, stronger effect = lower value 0.825 | locus YKL067W, strain YNK1, stronger effect = lower value 0.875 | locus YKL101W, strain HSL1, stronger effect = lower value 0.76 | locus YKL193C, strain SDS22, stronger effect = lower value 0.908 | locus YLR133W, strain CKI1, stronger effect = lower value 0.804 | locus YLR403W, strain SFP1, stronger effect = lower value 0.746 | locus YML070W, strain DAK1, stronger effect = lower value 0.809 | locus YMR001C, strain CDC5, stronger effect = lower value 0.923 | locus YMR205C, strain PFK2 (second series), stronger effect = lower value 0.805 | locus YMR277W, strain FCP1, stronger effect = lower value 0.916 | locus YNL006W, strain LST8, stronger effect = lower value 0.919 | locus YNL020C, strain ARK1, stronger effect = lower value 0.749 | locus YNL161W, strain CBK1, stronger effect = lower value 0.926 | locus YNL183C, strain NPR1, stronger effect = lower value 0.589 | locus YNL207W, strain RIO2, stronger effect = lower value 0.91 | locus YNL222W, strain SSU72, stronger effect = lower value 0.93 | locus YNL307C, strain MCK1 (second series), stronger effect = lower value 0.647 | locus YOL078W, strain AVO1, stronger effect = lower value 0.916 | locus YOL136C, strain PFK27, stronger effect = lower value 0.778 | locus YOR061W, strain CKA2, stronger effect = lower value 0.801 | locus YOR119C, strain RIO1, stronger effect = lower value 0.78 | locus YOR329C, strain SCD5, stronger effect = lower value 0.926 | locus YPL209C, strain IPL1, stronger effect = lower value 0.919 | locus YPR025C, strain CCL1, stronger effect = lower value 0.923 | locus YPR106W, strain ISR1, stronger effect = lower value 0.947 | locus YPR111W, strain DBF20, stronger effect = lower value 0.938 | strain NNK1, stronger effect = lower value 0.94 | strain TSCII, stronger effect = lower value 0.912
